Structures are written as SMILES. Compounds without any hit were thinned out: in the full panel of roughly 83,000, 20% have a hit.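 Activity criterion: percent growth below 10, measured after cells in 96-well plates were exposed to a single compound concentration for 48 hours.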 Unmarked numbers belong to inactive results. Active and inactive are the calls of the source.

Experimental findings from PubChem BioAssay (NCI) are described below.

This experiment relates to COLO 205 colon. Put plainly: NCI-60 one-dose screen, 48 h (100 = growth as untreated, 0 = no growth, -100 = all killed). Particulars: 10 µM unless noted. How it is done: Cells are grown in 96 well plates and exposed to the test compound for 48 hours. Compounds are tested at a single concentration, which is 10^-5 M for most compounds. The reported endpoint is percent growth (GI% or GIPRCNT), where numbers from 0 - 100% represent growth inhibition, and numbers from -100% - 0 represent cell death. For example, a value of 40 represents 60% growth inhibition. A value of 0 means no net growth occurred over the course of the experiment. A value of -40 indicates 40% of cells at the beginning of the experiment died by the end of the experiment. A value of -100 means all cells are dead at the end of the experiment.
NCI-60 Human Tumor Cell Lines Screen was performed using the standard one-dose NCI protocol, which is described in more detail at https://dtp.cancer.gov/discovery_development/nci-60/default.htm.
Compounds with GIPRCNT values below 10 were considered active. Activity score was based on GIPRCNT using the following formula: […]
Score is 0 for GIPRCNT values of 100 or above, 50 for GIPRCNT values of 0, and 100 for GIPRCNT values of -100.
Take `Cc1c(Cl)cc(-n2c(=O)c3ccccc3c3ccccc3c2=O)cc1Cl`: the growth was 98.2%. Under `CC1OC(O[C@H]2/C=C/C=C/C=C/C=C/C=C/C=C/C=C/[C@H](C)[C@@H](O)[C@@H](C)[C@H](C)OC(=O)CC(O)CC(O)CCC(O)C(O)CC(O)C[C@]3(O)C[C@H](O)C(C(=O)O)C(C2)O3)C(O)[C@H](N)C1O` (stereo not given in full) stands 38.5%; under `O=C(CSc1nccc(Nc2ccc(S(=O)(=O)Nc3nccs3)cc2)n1)c1ccc(F)cc1`, 108%; under `Cc1ccc(C(=O)C2=C(O)C(=O)N(Cc3cccnc3)C2c2ccccc2F)o1` (stereo not given), 108%. Under `N#C/C(=C\c1ccc(Br)cc1)n1nnc2cc(F)c(F)cc21` stands 25.7%; under `Cc1ccc(/C=C/c2c(C(=O)/C=C/c3ccc(Cl)cc3)c(C)nc3ccccc23)cc1`, 6.99% (active); under `COc1cc(/C=C/C(=O)c2ccc(Nc3nc(Nc4ccc(F)cc4)nc(Nc4ccc(Cl)cc4)n3)cc2)cc(OC)c1OC`, 78.5%. Under `COc1ccc2c(c1)O/C(=C/c1ccc(OCC(=O)c3ccccc3)cc1)C2=O` stands 129%. Regarding `COCN1CCC2N(COC)CCC3N(COC)CCC1N23` (stereo not given), the growth was 94.7%. In the case of `CCc1ccccc1-n1c(-c2ccc(Cl)cc2)cc(-c2ccc(Cl)cc2)c(C#N)c1=O`, the growth was 89.4%. For `C[C@H]1[C@H]2[C@H]3CC[C@@H]4[C@@]5(C)C/C(=C/c6ccco6)C(=O)C(C)(C)[C@@H]5CC[C@@]4(C)[C@]3(C)CC[C@]23CO[C@]1(C)[C@@H](C(=O)/C=C\c1ccco1)C3`, the growth was -6.84% (active). For the molecule `Cc1cc(O)c(C2=NN(c3ccc(S(N)(=O)=O)cc3)C(c3ccccc3Cl)C2)cc1Cl` (stereo not given), the growth was -92.1% (active). For the molecule `Cc1cc(Cl)ccc1Nc1nc(C(F)(F)F)ccc1C(=O)N/N=C/c1ccc(N(C)C)cc1`, the growth was 14.9%. Under `COc1ccc(-c2nc3sccn3c2-c2cc(-c3cc(OC)c(OC)c(OC)c3)on2)cc1` stands 94.2%; under `Cc1ccc(S(=O)(=O)n2cc(CNc3ccc(N4CCOCC4=O)cc3)c3ccccc32)cc1`, 85.1%; under `CC(C)(C)CC(C)(C)Nc1c(-c2ccncc2)nc2cnccn12`, 101%.

Turning to `CN(C)CCCn1c(=O)c2ccccc2c2ccccc21`, the growth was 55%. `COc1cc(C(=O)c2cc(C)c3[nH]c4ccc(Cl)cc4c3c2C)cc(OC)c1OC`: the growth was 11%. Under `S=C(Cc1ccc2c(c1)CCCC2)N1CCOCC1` stands 106%; under `O=C(/C=C/c1c(Cl)nc2sccn12)c1nccs1`, 104%; under `COC(=O)c1ccc(C2Nc3ccc(S(=O)(=O)Nc4ccc(C)c(C)c4)cc3C3OCCC23)cc1` (stereo not given), 94%. Under `O=c1c2cc(F)ccc2sc2c(NCCCN3CCCC3)nc3ccccc3c12` stands 46%; under `CC1(C)CC[C@]2(C(=O)N3CCOCC3)CC[C@]3(C)C(=CC[C@@H]4[C@@]5(C)CC[C@H](OC(=O)c6cccnc6)C(C)(C)[C@@H]5CC[C@]43C)[C@@H]2C1`, 58.4%; under `COc1ccc(C(=O)Nn2c(NCC(=O)N3c4ccccc4Sc4ccccc43)nnc2-c2ccc(O)cc2)cc1`, 112%.

As to `COc1ccc(CNC(=O)C(O)C(Cc2ccccc2)NC(=O)c2[nH]c3ccccc3c(=O)c2C)cc1OC` (stereo not given), the growth was 123%. Under `N#CC1=C(NC=O)Oc2c(ccc3ccccc23)C1c1ccccc1` (stereo not given) stands 96.4%; under `O=C(Nc1ccccc1)Nc1cccc(Oc2nnc(Cl)c3ccccc23)c1`, 35.2%. As to `O=C(NCCNc1cc(-c2cn(-c3ccccc3)nc2-c2cccc(O)c2)ccn1)Nc1ccccc1`, the growth is 81.2%. With `O=[N+]([O-])c1ccc(N2c3ccncc3Sc3ccncc32)cc1`, the growth was 111%.

On to `O=C(NCCCNc1cc(-c2cn(-c3ccccc3)nc2-c2cccc(O)c2)ccn1)c1ccccc1`, for which the growth is -60.3% (active). For `C#Cc1cccc(NC(=O)c2ccc(NC(=O)CCl)cc2)c1`, the growth was -66.9% [8.25 µM] (active).

As for `N#Cc1c(-c2cccc(Cl)c2)cc(-c2cccc(Cl)c2)[nH]c1=O`, the growth was 108%. As to `CC(=O)n1c(-c2ccc(Cl)cc2)nc2c(c1=O)C(c1ccc(Cl)cc1)c1sc3c(Cl)cccc3c1O2` (stereo not given), the growth is -55.9% (active). Take `COC(=O)CCC1=C(C)C2=NC1=CC1=NC(=CC3=NC(=Cc4[nH]c(/c(=C(/C)O)c4C)=C2)C(C(C)=O)=C3C)C(C)=C1CCC(=O)OC`: the growth was 111%. Turning to `COc1cc(C2CC(=O)Nc3c2c(C)nn3-c2nc3ccccc3[nH]2)c(OC)c2c1OCO2` (stereo not given), the growth was 91.9%. Under `Cc1cc(=O)[nH]c(N=Nc2c(O)[nH]c3ccccc23)n1` stands 89.5%; under `Cc1c(C(=O)N[C@@H](Cc2ccccc2)C(=O)C(=O)NCCc2ccccc2)[nH]c2ccccc2c1=O`, 31.2%. The figure for `N#Cc1nc(C#N)c(Sc2ccccc2)c(Sc2ccccc2)c1Sc1ccccc1` is -88.2% (active).

As to `O=C(Nc1cccc(C(F)(F)F)c1)Nc1cccc(C(F)(F)F)c1`, the growth is -85.2% (active).

Take `CC(=O)c1ccc(NCC(=O)Nc2ccccn2)cc1`: the growth is 103%.
